In PubChem BioAssay (NCI) one finds growth data, which are given here for 19 compounds.

Values joined by “and” are separate entries in the source; they are usually repeats but may differ in a detail not shown here. Identical values can stand only once. Compounds without any hit were thinned out: in the full panel of roughly 83,000, 20% have a hit.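 Values shown are percent growth following 48 h exposure of cells in 96-well plates to a single concentration of compound; below 10 was considered active.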 Active and inactive are the calls of the source.

Among the test systems are BT-549 breast; MDA-MB-435 melanoma; SW-620 colon; MCF7 breast; HCT-116 colon; HCC-2998 colon; KM12 colon.
What all share (test): NCI-60 one-dose screen, 48 h (100 = growth as untreated, 0 = no growth, -100 = all killed)
Holding throughout (conditions): 10 µM unless noted

Consider `CCCCCCCC/C=C\CCCCCCCCOc1cccc(CC(=O)NCC[N+](C)(C)C)c1`, for which the growth in the experiment with BT-549 breast is 74.4% (inactive); in the experiment with MDA-MB-435 melanoma, 91.5% (inactive); with SW-620 colon it was 96.5% (inactive); in the experiment on MCF7 breast, 90.8% (inactive); in the experiment on HCT-116 colon it was 75.2% (inactive); with HCC-2998 colon, 66.1% (inactive). Moreover, in the experiment on KM12 colon, the growth is 57.8% (inactive).
On to `N#C/C(=C\c1ccc[nH]1)c1cc2ccccc2[nH]1`, for which the growth in the experiment on BT-549 breast was 66.9% (inactive); in the experiment on MDA-MB-435 melanoma, 83.2% (inactive); in the experiment on SW-620 colon, 96.3% (inactive); with MCF7 breast, 9.04% (active); in the experiment with HCT-116 colon, 63.4% (inactive); with HCC-2998 colon, 63.8% (inactive). Moreover, in the experiment with KM12 colon, the growth was 30.7% (inactive).
`c1ccc(-c2n(Cc3ccc4ccccc4c3)c3ccccc3[n+]2Cc2ccc3ccccc3c2)cc1`: the growth was -28.2% (active) in the experiment on BT-549 breast; -76.4% (active) in the experiment on MDA-MB-435 melanoma; -48.5% (active) with SW-620 colon; -44.2% (active) with MCF7 breast; -85.4% (active) with HCT-116 colon; -79.3% (active) in the experiment on HCC-2998 colon. Further, in the experiment with KM12 colon, the growth is -86.8% (active).
For the compound `COc1cc2cc(Oc3ccc(NC(=O)Nc4ccc(Cl)c(C(F)(F)F)c4)cc3)c(C)nc2cc1OCCN1CCCCC1`, the growth was 71.7% (inactive) in the experiment with BT-549 breast; -95.9% (active) in the experiment with MDA-MB-435 melanoma; -89.4% (active) with SW-620 colon; -85.9% (active) in the experiment on MCF7 breast; -46.3% (active) with HCT-116 colon; -38.6% (active) with HCC-2998 colon. In the experiment on KM12 colon, the growth is -79.6% (active).
As to `O=c1[nH]c(=O)n(Cc2ccc(F)cc2)cc1F`, the growth in the experiment on BT-549 breast was 102% [50 µM] (inactive); in the experiment with MDA-MB-435 melanoma, 104% [50 µM] (inactive); with SW-620 colon, 105% [50 µM] (inactive); in the experiment with MCF7 breast, 96.3% [50 µM] (inactive); in the experiment on HCT-116 colon it was 112% [50 µM] (inactive); with HCC-2998 colon it was 112% [50 µM] (inactive). Besides, in the experiment on KM12 colon, the growth is 106% [50 µM] (inactive).
With `COc1ccc(/C=C2\Oc3cc(C)c(Cl)cc3C2=O)cc1OC`, the growth is 89.1% (inactive) with BT-549 breast; 96.6% (inactive) in the experiment with MDA-MB-435 melanoma; 104% (inactive) in the experiment on SW-620 colon; 83.1% (inactive) in the experiment on MCF7 breast; 84.6% (inactive) in the experiment on HCT-116 colon; 116% (inactive) in the experiment on HCC-2998 colon. Further, the growth in the experiment on KM12 colon is 100% (inactive).
As to `COc1ccc(/C=N\N2CCOCC2)cc1OC1CCCC1`, the growth in the experiment on BT-549 breast is 83.8% (inactive); with MDA-MB-435 melanoma it was 106% (inactive); with SW-620 colon it was 100% (inactive); in the experiment with MCF7 breast, 93.2% (inactive); in the experiment with HCT-116 colon it was 87.9% (inactive); with HCC-2998 colon it was 112% (inactive). Further, the growth with KM12 colon is 106% (inactive).
For the compound `O=C(N/N=C/c1ccc2c(c1)OCO2)c1cnn2c1NC(c1ccccc1)C2` (stereo not given), the growth is 60.6% (inactive) in the experiment on BT-549 breast; 3.07% (active) with MDA-MB-435 melanoma; 43.6% (inactive) with SW-620 colon; 33% (inactive) with MCF7 breast; 25.1% (inactive) in the experiment on HCT-116 colon; 45.3% (inactive) in the experiment with HCC-2998 colon. Further, in the experiment on KM12 colon, the growth was 21.3% (inactive).
Consider `c1ccc2cc(Cn3c(-c4ccc5ccccc5c4)[n+](Cc4ccc5ccccc5c4)c4ccccc43)ccc2c1`, for which the growth was -46.5% (active) in the experiment on BT-549 breast; -80.4% (active) in the experiment on MDA-MB-435 melanoma; -85% (active) in the experiment with SW-620 colon; -70.1% (active) with MCF7 breast; -61% (active) with HCT-116 colon; -88.7% (active) in the experiment with HCC-2998 colon. For the same compound, the growth in the experiment with KM12 colon was -90.6% (active).
With `CC1CCCCN1S(=O)(=O)c1ccc(CN=C=S)cc1` (stereo not given), the growth is 76% (inactive) in the experiment on BT-549 breast; 47.2% (inactive) with MDA-MB-435 melanoma; -15.4% (active) in the experiment with SW-620 colon; 10.2% (inactive) in the experiment with MCF7 breast; 9.92% (active) in the experiment with HCT-116 colon; 103% (inactive) in the experiment on HCC-2998 colon. The growth with KM12 colon was 22.2% (inactive).
Take `CCCCCCCC/C=C\CCCCCCCCOc1cccc(CC(=O)NCC[N+]2(C)CCCC2)c1`: the growth in the experiment with BT-549 breast was 115% (inactive); in the experiment on MDA-MB-435 melanoma, 85.7% (inactive); with SW-620 colon, 77.9% (inactive); with MCF7 breast, 73.4% (inactive); with HCT-116 colon, 76.2% (inactive); with HCC-2998 colon, 75.9% (inactive). For the same compound, the growth in the experiment with KM12 colon was 69.2% (inactive).
For the compound `COc1ccc(NS(=O)(=O)c2ccc(-c3cnc(C4CC4)o3)cc2)cc1`, the growth is 58.6% (inactive) in the experiment with BT-549 breast; 1.55% (active) in the experiment on MDA-MB-435 melanoma; 20.1% (inactive) in the experiment on SW-620 colon; 29.4% (inactive) in the experiment on MCF7 breast; 38.8% (inactive) in the experiment on HCT-116 colon; 85.9% (inactive) with HCC-2998 colon. Also, the growth with KM12 colon is 40.2% (inactive).
For `Cc1nc2ccc(Cl)cc2n1C`, the growth with BT-549 breast was 103% (inactive); in the experiment on MDA-MB-435 melanoma, 109% (inactive); with SW-620 colon, 108% (inactive); in the experiment on MCF7 breast, 102% (inactive); in the experiment with HCT-116 colon, 109% (inactive); with KM12 colon, 104% (inactive).
As to `CC(=O)NC(CS/N=N/c1nc[nH]c1C(N)=O)C(=O)O` (stereo not given), in the experiment with MCF7 breast, the growth is 28.2% [100 µM] (inactive) and 6.86% [100 µM] (active).
As for `COc1ccc(/C=C2\SC(=O)N(CN3CCN(c4cc5c(cc4F)c(=O)c(C(=O)O)cn5C4CC4)CC3)C2=O)cc1`, the growth in the experiment on MDA-MB-435 melanoma was 98% (inactive); with SW-620 colon, 99.8% (inactive); with MCF7 breast, 95.2% (inactive); in the experiment on HCT-116 colon, 85.7% (inactive); in the experiment with HCC-2998 colon, 104% (inactive); with KM12 colon, 103% (inactive).
For `COC(=O)[C@@]12CC[C@@H](C)[C@]3(C[C@@H](c4ccoc4)OC3=O)[C@H]1CC[C@@H]1O[C@@]12C`, the growth is 99.8% (inactive) in the experiment on MDA-MB-435 melanoma; 97.1% (inactive) with SW-620 colon; 96.7% (inactive) with MCF7 breast; 95.5% (inactive) with HCT-116 colon; 103% (inactive) with KM12 colon.
With `COc1cc(/C=N/NC(=O)c2cnn3c2NC(c2ccccc2)C3)cc(OC)c1OC` (stereo not given), the growth with MDA-MB-435 melanoma is -15.9% (active); with SW-620 colon, 32.8% (inactive); with MCF7 breast, 34.9% (inactive); in the experiment with HCT-116 colon it was 35% (inactive); in the experiment on HCC-2998 colon, 91.2% (inactive); in the experiment on KM12 colon it was 30.6% (inactive).
Consider `NC(=O)c1[nH]cnc1/N=N/SCC(N)C(=O)O` (stereo not given), for which, in the experiment with MCF7 breast, the growth was 45.4% [100 µM] (inactive) and 15.8% [100 µM] (inactive).
On to `CCN1CCN(c2ccc(Nc3ncc4ccc5ncn(C(C)C)c5c4n3)nc2)CC1`, for which the growth with BT-549 breast was -24.7% (active); with MDA-MB-435 melanoma, 0.992% (active); with SW-620 colon it was -7.47% (active); with MCF7 breast, -1.88% (active); in the experiment on HCT-116 colon it was 8.77% (active); with KM12 colon, -16.9% (active).
